Records with an inconclusive call do not appear. The source made the active and inactive calls. Rule for the calls: active = hit-call score of the fitted dose curve at least 0.9, where 1 is the maximum; inconclusive = response in the unintended direction; inactive = score below 0.9.
Legend:
[1] = target: human Adenosine A2a Receptor (AdoRA2a), ADORA2A (gene 135) (UniProt P29274); test: NVS_GPCR_hAdoRA2a: NovaScreen (NVS) G Protein-Coupled Receptor Assay for human Adenosine A2a Receptor (AdoRA2a) (AID 2283256)
Chain of human Adenosine A2a Receptor (AdoRA2a), ADORA2A (gene 135) (P29274 whole entry, looked up): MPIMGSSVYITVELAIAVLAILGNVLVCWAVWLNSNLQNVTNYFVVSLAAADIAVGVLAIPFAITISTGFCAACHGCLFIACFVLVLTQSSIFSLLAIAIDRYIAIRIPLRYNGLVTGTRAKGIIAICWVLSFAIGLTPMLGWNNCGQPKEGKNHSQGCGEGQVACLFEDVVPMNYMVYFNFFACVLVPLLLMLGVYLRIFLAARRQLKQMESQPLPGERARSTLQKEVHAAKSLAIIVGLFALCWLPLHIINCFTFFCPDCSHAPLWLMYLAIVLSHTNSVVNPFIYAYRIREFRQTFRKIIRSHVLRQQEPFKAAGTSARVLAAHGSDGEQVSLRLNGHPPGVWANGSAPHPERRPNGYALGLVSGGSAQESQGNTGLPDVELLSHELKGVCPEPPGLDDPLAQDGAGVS
Summary of the method: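 Radioligand displacement on HEK293-derived membrane protein, cell-free; filter-based scintillation counting 1.5 hours after dosing, loss of signal vs DMSO. Single-point duplicate screen at 25 uM, actives retested in concentration series.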

[2] = target: human Adrenergic, Beta 1 Receptor (Adrb1), ADRB1 (gene 153) (UniProt P08588); test: NVS_GPCR_hAdrb1: NovaScreen (NVS) G Protein-Coupled Receptor Assay for human Adrenergic, Beta 1 Receptor (Adrb1) (AID 2283258)
Chain of human Adrenergic, Beta 1 Receptor (Adrb1), ADRB1 (gene 153) (P08588 whole entry, looked up): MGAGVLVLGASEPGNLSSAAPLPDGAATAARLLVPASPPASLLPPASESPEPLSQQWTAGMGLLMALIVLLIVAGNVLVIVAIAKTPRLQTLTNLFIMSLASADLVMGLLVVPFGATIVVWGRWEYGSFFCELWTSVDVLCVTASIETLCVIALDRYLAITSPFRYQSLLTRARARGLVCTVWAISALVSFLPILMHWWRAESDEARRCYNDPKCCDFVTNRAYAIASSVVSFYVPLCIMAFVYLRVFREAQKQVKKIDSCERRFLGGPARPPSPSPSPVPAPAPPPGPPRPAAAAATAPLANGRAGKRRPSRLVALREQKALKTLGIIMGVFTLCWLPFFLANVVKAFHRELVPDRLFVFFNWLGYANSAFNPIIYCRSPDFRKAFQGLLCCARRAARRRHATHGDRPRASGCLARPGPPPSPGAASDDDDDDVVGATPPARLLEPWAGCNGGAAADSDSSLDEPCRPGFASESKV
Summary of the method: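 Cell-free radioligand displacement on receptor from human neuroepithelioma cells; 2 h after dosing, filter-based scintillation counting. Primary screen in duplicate at 25 uM, actives retested in concentration series; loss of signal vs DMSO baseline.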

[3] = target: human Adrenergic, Alpha 2c Receptor (Adra2C), ADRA2C (gene 152) (UniProt P18825); test: NVS_GPCR_hAdra2C: NovaScreen (NVS) G Protein-Coupled Receptor Assay for human Adrenergic, Alpha 2c Receptor (Adra2C) (AID 2283259)
Chain of human Adrenergic, Alpha 2c Receptor (Adra2C), ADRA2C (gene 152) (P18825 whole entry, looked up): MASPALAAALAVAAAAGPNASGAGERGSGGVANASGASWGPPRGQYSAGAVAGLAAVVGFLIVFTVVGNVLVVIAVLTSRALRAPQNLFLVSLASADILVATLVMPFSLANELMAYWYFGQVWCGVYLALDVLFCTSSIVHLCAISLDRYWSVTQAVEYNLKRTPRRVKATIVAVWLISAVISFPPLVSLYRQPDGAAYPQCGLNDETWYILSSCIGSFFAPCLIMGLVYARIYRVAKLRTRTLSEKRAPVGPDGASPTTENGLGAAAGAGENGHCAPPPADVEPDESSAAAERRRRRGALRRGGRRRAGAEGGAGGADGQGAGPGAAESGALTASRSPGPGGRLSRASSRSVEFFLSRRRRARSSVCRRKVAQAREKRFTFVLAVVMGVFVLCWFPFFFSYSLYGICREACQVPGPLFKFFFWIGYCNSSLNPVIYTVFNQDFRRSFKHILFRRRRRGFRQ
Summary of the method: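 Radioligand binding on Sf9-expressed receptor membranes, 1 h after chemical dosing, filter-based scintillation read-out. Loss of binding fitted positively versus DMSO; primary duplicate screen at 25 uM, actives retested in concentration series.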

[4] = target: Type-1 angiotensin II receptor (Homo sapiens) (UniProt P30556); test: NVS_GPCR_hAT1: NovaScreen (NVS) G Protein-Coupled Receptor Assay for human Angiotensin II receptor type 1 (AT1) (AID 2283263)
Chain of Type-1 angiotensin II receptor (Homo sapiens) (P30556 whole entry, looked up): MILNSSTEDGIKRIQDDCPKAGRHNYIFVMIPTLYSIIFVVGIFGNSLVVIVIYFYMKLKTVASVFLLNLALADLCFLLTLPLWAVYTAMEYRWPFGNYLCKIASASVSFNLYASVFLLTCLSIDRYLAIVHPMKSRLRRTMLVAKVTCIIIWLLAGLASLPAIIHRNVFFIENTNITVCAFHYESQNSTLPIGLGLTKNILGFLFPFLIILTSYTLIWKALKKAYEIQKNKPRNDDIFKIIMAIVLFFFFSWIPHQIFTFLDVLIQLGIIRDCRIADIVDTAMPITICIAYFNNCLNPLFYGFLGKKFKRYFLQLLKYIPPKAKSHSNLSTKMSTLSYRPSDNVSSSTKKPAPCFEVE
Procedure: NVS_GPCR_hAT1 is a biochemical, single-readout assay that uses extracted gene-proteins from KAN-TS in a tissue-based cell-free assay. Measurements were taken 3 hours after chemical dosing in a 48-well plate.NVS_GPCR_hAT1 is one of one assay component(s) measured or calculated from the NVS_GPCR_hAT1 assay. It is designed to make measurements of radioligand binding, a form of binding reporter, as detected with scintillation counting signals by Filter-based radiodetection technology.Data from the assay component NVS_GPCR_hAT1 was analyzed into 1 assay endpoint. This assay endpoint, NVS_GPCR_hAT1, was analyzed in the positive analysis fitting direction relative to DMSO as the negative control and baseline of activity. Using a type of binding reporter, loss-of-signal activity can be used to understand changes in the binding as they relate to the gene AGTR1. Furthermore, this assay endpoint can be referred to as a primary readout, because the performed assay has only produced 1 assay endpoint. To generalize the intended target to other relatable targets, this assay endpoint is annotated to the gpcr intended target family, where the subfamily is rhodopsin-like receptor.
Binding assays used specific radioligands (tritiated, iodinated) with non-radioactive competitive displacement ligands in agonist or antagonist protocols (as indicated) and various reference compounds and inhibitors to titrate specific binding to receptors and transporters. Most enzyme assays (CYPs, kinases, phosphatases, proteases, HDACs) used recombinant protein and specific substrates (fluorescence mostly, some colorimetric and radioactive) and inhibitors, followed by a biochemical separation of substrate and product. All assays for the biochemical HTS were initially run in duplicate at a single concentration (10 uM for CYP450 assays and 25 uM for all others). Assay-chemical combinations meeting a pre-defined threshold (e.g., 30% inhibition and other criteria defined below) were then run in singleton concentration-response format with maximum concentration of 20 uM for CYPs and 50 uM for all others. Each assay was run with positive and negative controls, and concurrent controls on every plate. The follow-up (secondary) screen tested active chemical-pairs in concentration series, as well as a few additional assays not tested in the primary screen, some selected negative inactives, and several cases re-run in the concentration series for confirmatory purposes.

[5] = target: human Serotonin, 5-Hydroxytryptamine Receptor 7 (5HT7), HTR7 (gene 3363) (UniProt P34969); test: NVS_GPCR_h5HT7: NovaScreen (NVS) G Protein-Coupled Receptor Assay for human Serotonin, 5-Hydroxytryptamine Receptor 7 (5HT7) (AID 2283255);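 note: hits reduce specific radioligand binding relative to DMSO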
Chain of human Serotonin, 5-Hydroxytryptamine Receptor 7 (5HT7), HTR7 (gene 3363) (P34969 whole entry, looked up): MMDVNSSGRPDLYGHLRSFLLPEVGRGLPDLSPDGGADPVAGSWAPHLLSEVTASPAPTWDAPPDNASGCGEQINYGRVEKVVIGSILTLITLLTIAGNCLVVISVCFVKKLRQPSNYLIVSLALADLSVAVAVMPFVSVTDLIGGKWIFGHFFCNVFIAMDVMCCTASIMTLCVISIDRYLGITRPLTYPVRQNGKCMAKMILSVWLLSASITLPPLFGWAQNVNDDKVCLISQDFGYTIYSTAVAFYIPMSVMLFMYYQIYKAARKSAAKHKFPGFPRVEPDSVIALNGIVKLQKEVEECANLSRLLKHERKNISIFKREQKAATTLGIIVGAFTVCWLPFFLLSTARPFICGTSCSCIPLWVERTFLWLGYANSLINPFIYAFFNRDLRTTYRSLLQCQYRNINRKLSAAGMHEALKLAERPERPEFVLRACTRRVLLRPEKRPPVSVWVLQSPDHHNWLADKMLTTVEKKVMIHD
Summary of the method: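 Radioligand displacement on membranes from CHO cells expressing human 5HT7, 1 h incubation, filter-based scintillation counting. Primary screen used a single 25 uM concentration in duplicate; actives were followed up in concentration series.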

[6] = target: human Endothelin Receptor Type A (ETA), EDNRA (gene 1909) (UniProt P25101); test: NVS_GPCR_hETA: NovaScreen (NVS) G Protein-Coupled Receptor Assay for human Endothelin Receptor Type A (ETA) (AID 2283265)
Chain of human Endothelin Receptor Type A (ETA), EDNRA (gene 1909) (P25101 whole entry, looked up): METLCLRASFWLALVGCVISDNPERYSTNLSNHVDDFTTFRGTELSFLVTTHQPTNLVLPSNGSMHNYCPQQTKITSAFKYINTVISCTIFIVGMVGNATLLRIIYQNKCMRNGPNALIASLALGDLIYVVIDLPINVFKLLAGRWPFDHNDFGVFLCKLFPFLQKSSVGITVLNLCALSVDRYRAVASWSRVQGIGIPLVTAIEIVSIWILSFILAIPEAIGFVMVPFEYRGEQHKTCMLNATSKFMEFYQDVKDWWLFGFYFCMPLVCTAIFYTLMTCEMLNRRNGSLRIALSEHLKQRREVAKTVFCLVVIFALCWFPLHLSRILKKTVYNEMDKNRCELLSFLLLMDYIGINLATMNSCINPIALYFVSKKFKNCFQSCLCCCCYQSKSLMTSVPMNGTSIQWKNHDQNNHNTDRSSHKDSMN
Summary of the method: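 Cell-free radioligand displacement using SH-SY5Y-derived protein, 3 h incubation, filter-based scintillation counting. Primary screen in duplicate at 25 uM; actives then run in concentration-response up to 50 uM; loss of binding fitted versus DMSO.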

[7] = target: Beta-2 adrenergic receptor (Homo sapiens) (UniProt P07550); test: NVS_GPCR_hAdrb2: NovaScreen (NVS) G Protein-Coupled Receptor Assay for human Adrenergic, Beta 2 Receptor (Adrb2) (AID 2283261)
Chain of Beta-2 adrenergic receptor (Homo sapiens) (P07550 whole entry, looked up): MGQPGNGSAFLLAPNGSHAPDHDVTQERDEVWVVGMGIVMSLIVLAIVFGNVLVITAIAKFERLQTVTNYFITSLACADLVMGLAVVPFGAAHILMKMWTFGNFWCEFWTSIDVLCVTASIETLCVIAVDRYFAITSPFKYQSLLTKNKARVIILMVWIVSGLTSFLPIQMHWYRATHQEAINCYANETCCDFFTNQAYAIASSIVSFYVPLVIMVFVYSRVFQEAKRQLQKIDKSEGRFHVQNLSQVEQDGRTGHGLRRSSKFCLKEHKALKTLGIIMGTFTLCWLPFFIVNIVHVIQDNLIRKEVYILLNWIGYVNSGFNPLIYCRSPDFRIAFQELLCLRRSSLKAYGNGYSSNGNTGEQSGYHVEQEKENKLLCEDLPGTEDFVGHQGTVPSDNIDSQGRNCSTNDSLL
Summary of the method: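 Filter-based radioligand binding using receptor prepared from CHO cells, 1 h incubation, scintillation counting. Primary screen in duplicate at 25 uM, actives retested in concentration series; loss of binding relative to DMSO.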

[8] = target: human Adrenergic, Alpha 2A Receptor (Adra2A), ADRA2A (gene 150) (UniProt P08913); test: NVS_GPCR_hAdra2A: NovaScreen (NVS) G Protein-Coupled Receptor Assay for human Adrenergic, Alpha 2A Receptor (Adra2A) (AID 2283257)
Chain of human Adrenergic, Alpha 2A Receptor (Adra2A), ADRA2A (gene 150) (P08913 whole entry, looked up): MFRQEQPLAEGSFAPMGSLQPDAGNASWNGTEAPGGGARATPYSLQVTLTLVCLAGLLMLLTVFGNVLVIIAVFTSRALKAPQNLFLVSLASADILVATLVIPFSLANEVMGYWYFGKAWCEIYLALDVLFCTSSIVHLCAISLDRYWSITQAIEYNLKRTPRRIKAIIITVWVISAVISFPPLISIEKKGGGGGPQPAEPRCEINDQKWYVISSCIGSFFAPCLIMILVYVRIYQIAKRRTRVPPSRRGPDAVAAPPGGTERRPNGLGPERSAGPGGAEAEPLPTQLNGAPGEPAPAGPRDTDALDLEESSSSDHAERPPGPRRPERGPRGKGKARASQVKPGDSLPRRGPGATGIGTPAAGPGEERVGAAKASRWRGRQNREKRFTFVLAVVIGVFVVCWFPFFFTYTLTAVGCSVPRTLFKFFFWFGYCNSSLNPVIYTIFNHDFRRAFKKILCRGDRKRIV
Summary of the method: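 Radioligand filter-binding was run on HT29-derived membranes, cell-free, read by scintillation counting 1 h after dosing. Primary screening was in duplicate at 25 uM, with concentration series in follow-up. Loss of signal versus DMSO indicates displacement.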

[9] = target: human Adrenergic, Beta 3 Receptor (Adrb3), ADRB3 (gene 155) (UniProt P13945); test: NVS_GPCR_hAdrb3: NovaScreen (NVS) G Protein-Coupled Receptor Assay for human Adrenergic, Beta 3 Receptor (Adrb3) (AID 2283262)
Chain of human Adrenergic, Beta 3 Receptor (Adrb3), ADRB3 (gene 155) (P13945 whole entry, looked up): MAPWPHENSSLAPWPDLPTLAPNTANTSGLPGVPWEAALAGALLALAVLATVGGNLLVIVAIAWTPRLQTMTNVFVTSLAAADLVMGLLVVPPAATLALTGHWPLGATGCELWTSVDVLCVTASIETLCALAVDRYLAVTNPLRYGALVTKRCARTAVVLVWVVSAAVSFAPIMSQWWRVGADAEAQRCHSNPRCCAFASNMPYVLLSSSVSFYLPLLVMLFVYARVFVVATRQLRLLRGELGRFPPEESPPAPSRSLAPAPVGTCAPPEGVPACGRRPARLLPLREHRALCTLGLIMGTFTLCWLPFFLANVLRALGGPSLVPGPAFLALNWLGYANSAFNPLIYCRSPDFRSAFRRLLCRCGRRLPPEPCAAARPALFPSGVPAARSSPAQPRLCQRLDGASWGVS
Summary of the method: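 Membranes from SK-N-MC cells pretreated with isoproterenol and 8-bromo-cAMP were used in a radioligand competitive displacement binding assay. Binding was read by filter-based scintillation counting 1 hour after dosing. Primary screening was in duplicate at 25 uM, with concentration series in follow-up.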

[10] = target: human Dopamine Receptor D4.4 (DRD4.4), DRD4 (gene 1815) (UniProt P21917); test: NVS_GPCR_hDRD4.4: NovaScreen (NVS) G Protein-Coupled Receptor Assay for human Dopamine Receptor D4.4 (DRD4.4) (AID 2283264)
Chain of human Dopamine Receptor D4.4 (DRD4.4), DRD4 (gene 1815) (P21917 whole entry, looked up): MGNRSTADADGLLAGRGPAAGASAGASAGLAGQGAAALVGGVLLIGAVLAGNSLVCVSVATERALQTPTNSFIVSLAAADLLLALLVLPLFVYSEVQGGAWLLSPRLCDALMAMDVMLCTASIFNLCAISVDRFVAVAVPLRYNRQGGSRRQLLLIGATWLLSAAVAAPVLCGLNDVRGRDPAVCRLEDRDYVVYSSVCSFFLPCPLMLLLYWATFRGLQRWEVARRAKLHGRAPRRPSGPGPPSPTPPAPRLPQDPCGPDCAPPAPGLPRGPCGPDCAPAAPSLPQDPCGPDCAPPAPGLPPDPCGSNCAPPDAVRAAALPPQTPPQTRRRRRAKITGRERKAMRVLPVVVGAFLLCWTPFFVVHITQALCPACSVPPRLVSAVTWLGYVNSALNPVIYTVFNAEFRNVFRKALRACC
Summary of the method: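 Radioligand displacement on human DRD4.4 from CHO-derived membranes, 1 hour incubation, bound counts read by filtration and scintillation. Primary screen in duplicate at 25 uM; actives followed up in concentration series.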

**Q.** With `CN(C)C(=O)NC1(c2ccccc2)CCN(CC[C@@]2(c3ccc(F)c(F)c3)CN(C(=O)c3ccccc3)CCO2)CC1` as the compound, how does the AC50 [1] read?
**A.** 23.5 µM (active)

**Q.** For `Cc1ccc(-c2cc(C(F)(F)F)nn2-c2ccc(S(N)(=O)=O)cc2)cc1`, which AC50 [2] is on record?
**A.** 4.96 µM (active)

**Q.** `CCCCc1nc2cccnc2n1Cc1ccc(-c2ccccc2-c2nnn[nH]2)cc1` was tested. Which outcome [3] did it give?
**A.** inactive

**Q.** What about the AC50 [4] of the same compound?
**A.** 0.0191 µM (active)

**Q.** For `NC(=Nc1ccccc1)Nc1ccccc1`, which AC50 [5] is on record?
**A.** 11.8 µM (active)

**Q.** How did the outcome [4] turn out when `O=Cc1ccccc1C=O` was run?
**A.** inactive

**Q.** And the AC50 [6]?
**A.** 19.2 µM (active)

**Q.** How did the outcome [1] turn out when `Cc1cc(Cc2ccc(N)c(C)c2)ccc1N` was run?
**A.** inactive

**Q.** How did the outcome [2] turn out when `CCCCCCC(CCCCCCCCCCC(=O)OCC(COC(C)=O)OC(C)=O)OC(C)=O` (configuration not stated) was run?
**A.** inactive

**Q.** With `COC(=O)[C@H]1[C@H]2C[C@@H]3c4[nH]c5cc(OC)ccc5c4CCN3C[C@H]2C[C@@H](OC(=O)c2cc(OC)c(OC)c(OC)c2)[C@@H]1OC` as the compound, how does the AC50 [7] read?
**A.** 12.1 µM (active)

**Q.** `CCc1cc(C2=C(C(=O)O)N(c3ccccc3C(F)(F)F)S(=O)(=O)c3ccccc32)cc2c1OCO2` was tested. Which AC50 [4] did it give?
**A.** 16.2 µM (active)

**Q.** And the AC50 [6]?
**A.** 0.0451 µM (active)

**Q.** Which results are given for `CN(C)CCCN1c2ccccc2Sc2ccc(Cl)cc21`?
**A.** AC50 [8]: 1.43 µM (active); AC50 [2]: 25 µM (active); AC50 [7]: 17.1 µM (active); AC50 [9]: 25 µM (active)

**Q.** Which outcome [9] does the source give for `Cn1cnc2c1c(=O)[nH]c(=O)n2C` here?
**A.** inactive

**Q.** Which outcome [5] does the source give for `CN(C)C(=O)NC1(c2ccccc2)CCN(CCC[C@]2(c3ccc(Cl)c(Cl)c3)CCCN(C(=O)c3ccccc3)C2)CC1` here?
**A.** inactive

**Q.** And the outcome [9]?
**A.** inactive

**Q.** And the AC50 [10]?
**A.** 6.25 µM (active)

**Q.** How did the AC50 [1] turn out when `CCC(C)N(C)C(=O)c1cc2ccccc2c(-c2ccccc2Cl)n1` (configuration not stated) was run?
**A.** 7.37 µM (active)

**Q.** And the AC50 [4]?
**A.** 15.9 µM (active)

Reference: PubChem BioAssay (EPA / NIEHS)
